From PubChem BioAssay
Sampled rows, rich in hits. Any-hit rate of the full collection: about 2.2%.
PGC1a acetyl inh – lowers PGC1a acetylation signal in U2OS cells; AlphaScreen anti-acetyl-lysine; with virally co-expressed GCN5 acetyltransferase; inhibition, % at 15.6 µM; actives 0.17% (n = 350,000);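 active = every replicate shows inhibition of at least 40%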;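 note: 0% = neutral control wells and 100% = positive control wells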
LMP1 NFkB inh – Epstein-Barr LMP1 NF-kappaB reporter inhibition | LMP1-induced NF-kappaB luciferase reporter cells, luminescence | inhibition, % at 12.5 µM | actives 0.69% (n = 350,000) | AID 504558; in the data active = inhibition above about 41%;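 note: 0% = neutral control wells and 100% = reference inhibitor control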
LGR2 antag – inhibitors of bursicon-induced Drosophila LGR2 receptor cAMP signaling. HEK293 LGR2, CRE-luciferase, bursicon-stimulated, 4 h. inhibition, % at 9.99 µM. actives 0.35% (n = 380,000);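 active = drop in luminescence signal, shown as inhibition above about 50% in the replicate tests, limit read from the data, passing the limit was not always enough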;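 note: agonist challenge used bursicon conditioned medium at about half maximal strength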
EWS-Fli block – inhibitors of EWS/Fli oncoprotein transcriptional activity; A673 NR0B1-luciferase reporter, viability-normalised; actives 0.67% (n = 350,000); inhibition, % at 12.6 µM;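 active = mean inhibition of at least 50% after viability correction, with every replicate also passing that limit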;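 note: firefly luciferase signal divided by Alamar Blue viability fluorescence both relative to DMSO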
PAX8 inh HTS – lowers PAX8-driven luciferase in RMG-I cells; inhibition, % at 12.6 µM; actives 1.2% (n = 360,000); AID 652154; RMG-I TPO-luciferase reporter, SteadyGlo, 24 h;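 active = mean replicate inhibition at least 60% with every replicate also reaching 60%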;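 note: luciferase light reporting Pax8 driven TPO promoter activity; plate controls were median of neutral control wells for no effect and mitoxantrone controls for full effect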
TRPM1 prom inh – inhibitors of MITF-driven TRPM1 promoter in melanoma cells; SK-MEL-5 TRPM1 promoter luciferase, 24 h; inhibition, % at 12.5 µM; actives 0.83% (n = 330,000);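 active = mean inhibition across replicates of 60% or more, whatever share of single replicates reaches that level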
Starred values were filed as active, the others as inactive.

Screening CO[C@H]1CN(C)C(=O)c2cc(NS(C)(=O)=O)ccc2OC[C@@H](C)N(C(=O)C2CCC2)C[C@H]1C returned PGC1a acetyl inh -3, LGR2 antag 5 and EWS-Fli block -7.
O=C1C=C(NCc2ccccc2)CCC1 was read as PGC1a acetyl inh 4, LMP1 NFkB inh 2, LGR2 antag -4, EWS-Fli block 0, PAX8 inh HTS 74* and TRPM1 prom inh 11.
CC(=O)c1sc(NC(=O)CCS(=O)(=O)c2ccccc2)nc1C was read as LMP1 NFkB inh 9, LGR2 antag -10, PAX8 inh HTS 44 and TRPM1 prom inh 1.
CC(C)NC(=O)N(C)C[C@H]1Oc2ccc(NC(=O)Nc3ccc(C(F)(F)F)cc3)cc2CC(=O)N([C@@H](C)CO)C[C@H]1C was read as PGC1a acetyl inh -8, LGR2 antag -1, EWS-Fli block 63* and PAX8 inh HTS 52.
For CC(=O)N1[C@@H]2c3ccc(/C=C/c4ccccc4)c(=O)n3C[C@@H]2[C@@H](CO)[C@@H]1C(=O)Nc1nccs1 the results were LGR2 antag -2, EWS-Fli block 0 and PAX8 inh HTS 16.
CCc1nc(N2[C@H](CO)[C@H](c3ccccc3-c3ccc(F)cc3)[C@@H]2C#N)sc1C was read as LGR2 antag 6 and EWS-Fli block 4.
C[C@@H]1CCCCO[C@H](CN(C)Cc2ccc(C(F)(F)F)cc2)[C@H](C)CN([C@@H](C)CO)C(=O)c2cc(NC(=O)Nc3ccc(F)cc3)ccc2O1 was read as PGC1a acetyl inh 1, LGR2 antag 9, EWS-Fli block 16 and PAX8 inh HTS 91*.
For Cc1noc(C)c1NC(=O)Nc1ccc2c(c1)C(=O)N(C)[C@H]1CC[C@H](CC(=O)N[C@@H]3CCN(Cc4ccccc4)C3)O[C@@H]1CO2 the results were PGC1a acetyl inh 3, LGR2 antag 2, EWS-Fli block -5 and PAX8 inh HTS -6.
Screening Cc1ccc2c(c1)[C@H]1[C@H](CO2)[C@H](c2ccccc2)[C@]2(C)C(=O)Nc3ccccc3C(=O)N12 returned PGC1a acetyl inh 2, LMP1 NFkB inh 20, LGR2 antag 37, EWS-Fli block 57*, PAX8 inh HTS 45 and TRPM1 prom inh 20.
For Cc1ccccc1NC(=O)c1nc(S(C)(=O)=O)ncc1Cl the results were PGC1a acetyl inh -134, LMP1 NFkB inh -22, LGR2 antag 5, EWS-Fli block 74*, PAX8 inh HTS 18 and TRPM1 prom inh 28.
CC1C(=O)Nc2ccc(S(=O)(=O)N3CCN(c4cccc(C(F)(F)F)c4)CC3)cc2NC1=O (centres undefined) was read as PGC1a acetyl inh -8, LMP1 NFkB inh -20, LGR2 antag -6, PAX8 inh HTS 68* and TRPM1 prom inh 16.
Cc1noc(C)c1NC(=O)N(C)C[C@H]1Oc2ccc(NS(=O)(=O)c3ccc(F)cc3)cc2C(=O)N([C@H](C)CO)C[C@H]1C was read as PGC1a acetyl inh 3, LGR2 antag -11 and EWS-Fli block -7.
Screening COc1ccc(C(=O)Nc2cccc(/C=C/c3nc4ccccc4c(=O)[nH]3)c2)cc1 returned LMP1 NFkB inh -6, LGR2 antag 3, EWS-Fli block 8, PAX8 inh HTS 64* and TRPM1 prom inh 32.
For Cc1cc(C)n(-c2nc(Nc3ccccc3)nc(-n3nc(C)cc3C)n2)n1 the results were PGC1a acetyl inh 10, LMP1 NFkB inh 1, LGR2 antag 7, EWS-Fli block 8 and TRPM1 prom inh -3.
Screening C[C@@H]1CN([C@@H](C)CO)C(=O)c2cc(NS(=O)(=O)c3ccc(F)cc3)ccc2O[C@@H](C)CCCCO[C@H]1CN(C)Cc1ccc(C(F)(F)F)cc1 returned PGC1a acetyl inh 6, LGR2 antag -11, EWS-Fli block 27 and PAX8 inh HTS 97*.
For CC(C)c1ccc(/C=C/C(=O)Nc2nncs2)cc1 the results were PGC1a acetyl inh 3, LMP1 NFkB inh -23, LGR2 antag 64*, EWS-Fli block 18, PAX8 inh HTS -106 and TRPM1 prom inh 5.
For Cc1noc(C)c1NC(=O)N(C)C[C@H]1Oc2cc(C#CCC3CCCC3)ccc2S(=O)(=O)N([C@@H](C)CO)C[C@@H]1C the results were PGC1a acetyl inh -8, LGR2 antag 11, EWS-Fli block 1 and PAX8 inh HTS 66*.
`CN1CCN(/N=C/c2ccc(N(c3ccccc3)c3ccccc3)cc2)CC1` gave PGC1a acetyl inh 56*, LMP1 NFkB inh 87*, LGR2 antag 78*, EWS-Fli block 18, PAX8 inh HTS 23 and TRPM1 prom inh -16.
For C/C=C/c1ccc2c(c1)O[C@H](CN(C)Cc1ccccn1)[C@@H](C)CN([C@H](C)CO)S2(=O)=O the results were PGC1a acetyl inh 11, LGR2 antag -22, EWS-Fli block 4 and PAX8 inh HTS -1.
O=C(NCCCN1CCCCC1)c1ccc2c(c1)NC(=O)c1ccccc1S2 was read as PGC1a acetyl inh -27, LMP1 NFkB inh 57*, LGR2 antag 16, EWS-Fli block -1, PAX8 inh HTS -9 and TRPM1 prom inh -14.
`c1ccc(-c2ncc3c(ccc4ccccc43)n2)cc1` gave LMP1 NFkB inh 19, LGR2 antag 81*, PAX8 inh HTS -107 and TRPM1 prom inh 0.
COc1cccc2c1C(=O)O/C2=C/c1ccc2c(c1)OCO2 was read as PGC1a acetyl inh 7, LMP1 NFkB inh -12, LGR2 antag 62* and TRPM1 prom inh -5.
`CCO[C@@H]1OC(C(=O)N2CCCC2)=C[C@H](C2CCCCC2)[C@H]1CCCO` gave PGC1a acetyl inh -11, EWS-Fli block 7 and PAX8 inh HTS -8.
For COc1ccccc1C(=O)Nc1ccc2c(c1)C(=O)N(C)[C@H]1CC[C@@H](CC(=O)NCCc3ccncc3)O[C@H]1CO2 the results were LGR2 antag -5, EWS-Fli block 1 and PAX8 inh HTS -20.
Nc1nc(CCl)nc(N(c2ccccc2)c2ccccc2)n1 was read as PGC1a acetyl inh 27, LGR2 antag 0, EWS-Fli block 33 and PAX8 inh HTS 99*.
`O=C(Cc1ccccn1)NCC[C@H]1CC[C@H](NC(=O)Nc2ccc(Cl)cc2)[C@@H](CO)O1` gave PGC1a acetyl inh -13 and LGR2 antag -15.
`C[C@H](CO)N1C[C@H](C)[C@@H](CN(C)Cc2ccc(C(=O)O)cc2)Oc2ccc(NS(=O)(=O)c3ccccc3)cc2C1=O` gave PGC1a acetyl inh 0, LGR2 antag -38 and EWS-Fli block -11.
`C[C@@H]1CN([C@H](C)CO)C(=O)c2cc(NC(=O)Nc3ccc(F)cc3)ccc2O[C@@H](C)CCCCO[C@H]1CN(C)Cc1ccc(C(F)(F)F)cc1` gave PGC1a acetyl inh 6, LGR2 antag -13, EWS-Fli block 70* and PAX8 inh HTS 107*.
Screening O=C(COc1cccc(NC(=O)c2ccccc2)c1)c1ccc(F)cc1 returned LMP1 NFkB inh -5, LGR2 antag -10, EWS-Fli block -10, PAX8 inh HTS 69* and TRPM1 prom inh 0.
For C[C@@H]1CN([C@@H](C)CO)C(=O)c2cc(NC(=O)C3CC3)ccc2O[C@@H]1CN(C)C(=O)Nc1ccc2c(c1)OCO2 the results were LGR2 antag 1, EWS-Fli block 2 and PAX8 inh HTS 2.
